Pf growth 48h – inhibits P. falciparum growth in the first generation, 48 h; P. falciparum luciferase growth in erythrocytes, 48 h; Potency, µM (series often up to 28.7 µM), actives largely listed as inhibitors; 5.9% of 310,000 active
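Growth was read as firefly luciferase luminescence after a 48 h, 37 C, 5% CO2 exposure of compounds to reporter-bearing P. falciparum cultures (0.1% parasitemia, 2% hematocrit final) in Albumax-supplemented RPMI 1640.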
HCV inh – HCV inhibition; Huh7.5.1 HCVcc-Cre infection, luciferase reporter, 44 h; Potency, µM (series often up to 41.8 µM), actives largely listed as inhibitors; AID 651820; 3.4% of 340,000 active
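Cells seeded at 1,000/well and cultured 4 h, then compounds added followed by HCVcc-Cre virus (~0.5 moi). After 44 h further culture, luciferase substrate was added, plates held 15 min at room temperature, and luminescence read for 15 sec.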
AMA1-RON2 inh – inhibitors of Plasmodium falciparum AMA1-RON2 interaction; AlphaScreen AMA1-biotinylated RON2 peptide binding; 0.2% of 360,000 active; Potency, µM (doses to about 58.2 µM), usual class: inhibitors; also: nearly all actives have a fitted effect of over 45% in size
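AMA1 (3D7) with his tag at 25 nM final met compounds first, then biotinylated RON2 peptide at 25 nM; detection used donor plus acceptor beads, 10 µg/mL apiece, read by AlphaScreen after 30 min at room temperature.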
Pf growth 96h – P. falciparum growth inhibition at 96 hour, primary screen for plastid delayed-death inhibitors; P. falciparum luciferase reporter growth, 96 h; Potency, µM (highest dose often 28.7 µM), hits mostly inhibitors; 6.9% of 320,000 active; AID 504834
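Luminescence readout: decreased luciferase signal marks inhibited growth of reporter-expressing P. falciparum in infected red cells (2% hematocrit, 0.05% parasitemia final), exposed to compound two generations (96 h, 37 C, 5% CO2).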
A number is an active result; – = inactive; ? = inconclusive; · = not tested or not shown; [ ] = dose if it differs, or a comment. Shown are actives, neighbours in structure and some others; about 11% of the full set was active somewhere. Calls follow the shape of the dose curve; as a rule, active = well fitted curve in the direction sought with a large enough effect; inconclusive = small, poorly fitted or top-dose-only effect, or another doubt; inactive = no such curve, though single readings can be large; an effect the other way counts as inactive or inconclusive.

SMILES	Pf growth 48h	HCV inh	AMA1-RON2 inh	Pf growth 96h
Cc1ccc(Nc2nnc(SCC(=O)c3ccc(Br)s3)s2)c(C)c1	–	–	–[11.6 µM]	1µM
COc1ccc(N2CC(C(=O)Nc3cc(C(F)(F)F)ccc3N3CCCC3)CC2=O)c(OC)c1 (centres undefined)	?	?	–	–
C=CCN(Cc1ccc(Cl)s1)C(=O)c1cc(S(=O)(=O)N2CCOCC2)ccc1F	13.1µM	–	–	?
ClCCNc1nc2ccc(Cl)cc2[nH]1	–	–	–	–
COC(=O)c1ccc(NC(=O)CSc2nc3ccc(N4C(=O)C5C6C=CC(C6)C5C4=O)cc3s2)cc1 (centres undefined)	?	11.2µM	–	9.28µM
O=C(O)c1cc(N/N=C/C=C/c2ccccc2[N+](=O)[O-])ccc1Cl	–	–	–	–
Cc1ncoc1C(=O)N1CCc2c([nH]c3ccccc23)C1C(C)(C)C (centres undefined)	?	–	–	?
CCc1nnc(NC(=O)c2ccc(S(=O)(=O)N(CC)Cc3ccccc3)cc2)o1	–	?	–	–
CCOc1ccc2nc(NC(=O)CN3CCN(CC)CC3)sc2c1	–	–	–	–
COc1ccc(-n2ncc3c2CC(C)(C)CC3NC(=O)c2ocnc2C)cc1 (centres undefined)	?	–	–	–
Cc1ccc(S(=O)(=O)N2CCN(C(=O)c3cc(=O)c4ccccc4o3)CC2)cc1	–	–	–	?
C[C@H]1CN=C(N(C)C)N1CC1CCCC1	–	?	–	?
CC(C)CNC(=O)c1ccccc1N(Cc1ccccc1)S(C)(=O)=O	–	–	–	–
CCCC[n+]1c(C)sc2ccc(C)cc21	–	–	–	4.7µM
COC(=O)C1CCN(c2cc(=O)n(-c3ccccc3Cl)c(=O)[nH]2)CC1	6.6µM	–	–	–
Cc1cc(C)n(-c2nc3ccccc3c(=O)n2OCC(C)C)n1	–	–	–	–
CSCCC(NC(=O)c1ccccc1)C(=O)Nc1ccc(NC(C)=O)cc1 (centres undefined)	–	–	·	–
CN(C)c1nc(=NCc2ccco2)ss1	?	–	–	2.6µM
CCOC(=O)Cn1nc(-c2ccccc2)nc1-c1ccccc1	–	–	–	·
O=C(NC(C(=O)N/N=C/c1cccc2ccccc12)c1n[nH]c(=O)c2ccccc12)c1ccccc1 (centres undefined)	?	22µM	–	–
CCc1nc2c(OCCn3cccc3)cccn2c1N(C)C(=O)c1ccco1	·	·	–	·
CCN(CC)C(=O)Cn1cc(C(=O)C(=O)N(C)C2CCN(C)CC2)c2ccccc21	–	·	–	–
CCCCc1cc(=O)oc2c(CN3CCCC3)c(O)c(Cl)cc12	–	–	–	·
O=C(c1ccc(S(=O)(=O)N2CCCCCC2)cc1)N1CCC(CN2C(=O)c3cccc4cccc(c34)C2=O)CC1	?	10µM	–	–
CC1=Nc2cc(C(=O)NCCCOC(C)C)ccc2Sc2ccc(C)cc21	7.4µM	–	–	–
SMILES	Pf growth 48h	HCV inh	AMA1-RON2 inh	Pf growth 96h
CC1=C(C(=O)Nc2ccccc2C)C(c2cccnc2)n2nc(CCCO)nc2N1 (centres undefined)	–	–	–	·
O=C(Nc1ccccc1C(F)(F)F)c1c(F)cccc1Cl	–	–	–	?
CCOC(=O)C1(Cc2cccc(OC)c2)CCN(Cc2cnc(C)s2)CC1	?	–	–	9.3µM
CN(C)/C=C1\SC(=S)N(c2ccc(Br)cc2)C1=O	2.33µM	–	–	–
CCC(=O)Nc1c(C#N)c2nc3ccccc3nc2n1-c1ccc(C)cc1	·	–	–	·
COc1ccc(CN2CC(=O)N(c3ccc(C)c(C)c3)C2=S)cc1OC	?	–	–	–
Cc1ccccc1OCCCN1C(=O)C(=O)c2cccc(C)c21	?	?	16µM	–
CCOc1ccc(OCCNC(=O)c2cc(C3CC3)nc3c2cnn3C(C)C)cc1	10µM	3.2µM	–	?
C[C@@H]1CN([C@@H](C)CO)C(=O)CCCn2nncc2CO[C@H]1CN(C)Cc1ccc2cccnc2c1	·	·	–	·
CCOC(=O)c1cc(S(=O)(=O)NCC2CCN(Cc3cccc(C)c3)CC2)cn1C	–	–	–	–
CC(C)CNc1nnnc2c1sc1nc(N3CCOCC3)c3c(c12)CCCC3	1.7µM	–	–	1.3µM
CCc1noc(C)c1C(=O)Nc1nc(-c2cccs2)cs1	–	–	–	–
Cc1cc2cc(C#N)c(N3CCOCC3)nc2cc1Cl	–	–	–	?
COc1cccc(C(=O)NNc2c3ccccc3nc3ccccc23)c1	?	?	?	12µM
Cc1ccc(Cl)cc1NC(=S)N(Cc1ccccc1)Cc1cccnc1	10µM	?	–	–
CC(=O)C1C(=O)c2c(cccc2[N+](=O)[O-])C1=Nc1ccccc1C (centres undefined)	·	·	·	0.0037µM
COc1ccc(S(=O)(=O)N2CCC(NC(=O)C3CCCCC3)CC2)cc1	–	?	–	–
Cc1cc(C)n(S(=O)(=O)c2cc(Cl)ccc2Cl)n1	10.4µM	–	–	–
CCCn1c(C)nc2cc(Cl)c(N3CCN(c4nc(-c5ccc(C)cc5)cs4)CC3)cc21	8.28µM	?	–	5.22µM
O=C(NCC1(N2CCCCC2)CCCCC1)c1cccc(S(=O)(=O)Nc2ccc(F)cc2)c1	8.3µM	–	–	?
Cc1nonc1N1CCN(Cc2cn[nH]c2-c2ccc(F)cc2F)CC1	–	–	–	?
CC(=O)Nc1ccc(SCC(=O)c2cc(C)n(-c3ccccc3)c2C)cc1	–	–	–	–
O=C(COC(=O)c1ccco1)NCCNC(=O)COC(=O)c1ccco1	–	–	–	–
Cn1cnc([N+](=O)[O-])c1S(=O)(=O)c1cccc(Cl)c1	–	?	–	?
CCOC(=O)C1(Cc2cccc(OC)c2)CCN(C/C=C/c2ccc(OC)cc2)CC1	?	8.9µM	?	–
SMILES	Pf growth 48h	HCV inh	AMA1-RON2 inh	Pf growth 96h
O=C(O)Cc1cccc(=O)c(O)c1C(=O)O	·	–	–	·
CCOC(=O)C(NC(=O)c1ccccc1)=C(C)C	·	–	–	–
CNc1nc(N)c([N+](=O)[O-])c(Nc2cccc(F)c2)n1	?	22µM	–	?
CCC(=O)N1CCc2cc(S(=O)(=O)CCC(=O)N3CCN(c4ccc(C(C)=O)cc4)CC3)ccc21	?	?	–	–
Cc1cccc(NC(=O)C2NC(=O)CC2c2ccccc2)c1C (centres undefined)	·	–	–	–
Cc1ccccc1Cn1ccc(=NCc2ccccc2)cc1	0.74µM	–	–	0.33µM
CCc1ccc(C(O)(C(C)C)C(CN2CCOCC2)c2ccccc2)cc1 (centres undefined)	5.22µM	?	–	–
CCOC(=O)C1(CC)NC(c2ccc(OC)cc2OC)C2C(=O)N(C)C(=O)C21 (centres undefined)	–	–	–	?
Cc1cc(=O)oc2cc(OCC(=O)N3CCN(C(=O)C4COc5ccccc5O4)CC3)c(Cl)cc12 (centres undefined)	–	?	–	13.1µM
CCN(CC(=O)Nc1c(F)cccc1F)C(=O)Cc1sc(C)nc1-c1ccc(F)cc1	?	–	–	–
Cc1ccc(NC(=O)COC(=O)CN2CCSC2=O)cc1Cl	·	·	–	·
Cc1ccc(C(=O)c2coc3ccc(O)c(CN4CCN(C)CC4)c23)cc1	3.7µM	?	–	–

High-throughput results from PubChem.
